D3 ag – D3 dopamine receptor (human) agonism; P35462; D3R DiscoveRx beta-arrestin cells, luminescence, 90 min; max activation, %; 410,000 compounds, 0.58% hits; AID 652048; in the data active means max activation above about 30%
Target sequence (P35462 whole entry, looked up): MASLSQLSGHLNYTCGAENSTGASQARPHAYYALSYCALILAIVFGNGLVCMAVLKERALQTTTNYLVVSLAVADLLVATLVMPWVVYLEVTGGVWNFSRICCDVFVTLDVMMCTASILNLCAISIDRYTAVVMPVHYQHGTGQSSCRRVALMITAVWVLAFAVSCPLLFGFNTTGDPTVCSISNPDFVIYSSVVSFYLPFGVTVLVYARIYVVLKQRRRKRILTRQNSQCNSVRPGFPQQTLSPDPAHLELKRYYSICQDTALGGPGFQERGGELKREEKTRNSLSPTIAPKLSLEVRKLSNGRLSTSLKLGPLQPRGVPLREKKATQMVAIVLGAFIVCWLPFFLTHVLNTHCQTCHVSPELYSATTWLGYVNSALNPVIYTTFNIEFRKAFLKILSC
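Agonist mode: compounds and dopamine controls were applied to plated cells for 90 min at 37 degrees C after an overnight attachment at 1500 cells/well. Luminescent read-out followed 30 - 60 minutes at room temperature with DiscoveRx detection reagent.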
ClpP mod – qHTS Assay for Activators of ClpP | purified B. subtilis ClpP, FRET peptide cleavage, 20 min | 340,000 compounds, 1.9% hits | ATP-dependent Clp protease proteolytic subunit (Bacillus subtilis (strain 168)), P80244 | AID 651965, 2013 | Potency, µM (titrated, usually from 57.5 µM); active means well fitted falling curve with a large enough effect; inconclusive means small, poorly fitted or top-dose-only effect; inactive means no such curve, though single readings can be large or run the other way; further: the source files actives as falling curves though it sought activators and does not explain the sign; nearly all actives have a fitted effect of over 65% in size
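FRET quenching reversal measured ClpP activation: 10 microg/mL B. subtilis ClpP at pH 8 with the FRET-FV decapeptide, read at 430 nm after 320 nm excitation. The 20-min minus 0-min signal was scaled between DMSO/no-enzyme wells and ADEP (5.8 microM final).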
IL-1B inflam inh – inflammasome signaling inhibition, IL-1 beta readout. THP-1 LPS/ATP IL-1B secretion, AlphaLISA, 16 h; stronger effect = lower value. activity change, % at 57.5 µM. 360,000 compounds, 4.7% hits. AID 743279; in the data active means activity change below about -50%; inconclusive means mostly about -30% to -49%
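Secreted IL-1B measured by AlphaLISA bead assay after 16 h compound exposure of THP-1 cells; compounds (final up to 57.5 uM) added 1 h before LPS (250 ng/mL) and ATP (1.25 mM) stimulation; lower signal means less secretion.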
TDP1 cell noCPT – qHTS for Inhibitors of human tyrosyl-DNA phosphodiesterase 1 (TDP1): qHTS in cells in absence of CPT; DT40 Tdp1-/- hTDP1 cells, no CPT, ATP luminescence, 48 h; Potency, µM (titrated, usually from 46.2 µM), most hits filed as inhibitors; 420,000 compounds, 15% hits; AID 686978, 2013; further: nearly all actives have a fitted effect of over 55% in size
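Chicken DT40 Tdp1-/- cells stably complemented with human TDP1 were seeded at 400 cells/well with DMSO in place of 20 nM camptothecin. After compound pinning, cells grew at least 48 hr at 37 °C; viability read by CellTiter-Glo luminescence.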
DT40 TDP1 CPT – growth inhibition of DT40 Tdp1-/-;hTDP1 cells with camptothecin (screen for TDP1 inhibitors). chicken DT40 Tdp1-/-;hTDP1 cells + 20 nM CPT, ATP luminescence, 48 h. Potency, µM (doses to about 46.2 µM), actives largely listed as inhibitors. 420,000 compounds, 12% hits; further: nearly all actives have a fitted effect of over 55% in size
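Chicken DT40 Tdp1-/- cells complemented with human TDP1, 400 cells/well, exposed to compounds plus 20 nM camptothecin for at least 48 h at 37 C; viability read as ATP content by CellTiter-Glo luminescence.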
D3 antag – blocks the human D3 dopamine receptor | max response, negative = inhibition, % | P35462 | D3R cells, DiscoveRx beta-arrestin luminescence, antagonist mode; stronger effect = lower value | 360,000 compounds, 2.5% hits; in the data active means max response below about -50%; inconclusive means no clear call, values can overlap the other calls
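Cells plated overnight at 1500 cells/well, then exposed to library compounds with dopamine controls for 90 minutes at 37 degrees C. DiscoveRx reagent added for 30–60 minutes at room temperature; luminescence read, quantitative HTS format.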
Each line names hits and unclear results; the compound was inactive in the other large screens. Rows were chosen to be rich in hits. Some 21% of all compounds tested hit in one or more screens of this group. Unless noted, the call rests on the fitted dose curve; in most records, active means well fitted inhibition curve with a large enough effect; inconclusive means small, poorly fitted or top-dose-only effect; inactive means flat fitted curve, though single readings scatter.

COc1cccc(N2CCN(C(=O)CN(C)S(=O)(=O)c3ccc4c(c3)CCC(=O)N4)CC2)c1	TDP1 cell noCPT 18.4µM, DT40 TDP1 CPT 29.1µM
CC(C)(C)c1cccc(S(=O)(=O)N2CCN(c3nc(-c4cccs4)nc4ccccc34)CC2)c1	TDP1 cell noCPT inconclusive, DT40 TDP1 CPT inconclusive (no result: D3 ag, IL-1B inflam inh, D3 antag)
Cc1ccccc1CNC(=O)c1cc2cccc3c2n1CC(C)S3 (configuration not stated)	ClpP mod 40µM, TDP1 cell noCPT inconclusive, DT40 TDP1 CPT inconclusive (no result: IL-1B inflam inh, D3 antag)
COc1ccccc1NC(=O)c1sc2ncn(CC(=O)N3CCC(C)CC3)c(=O)c2c1C	none
COc1cccc(OC)c1OCCN1CCC(C(=O)NC(c2ccccc2)c2ncccc2C)CC1 (configuration not stated)	TDP1 cell noCPT inconclusive, DT40 TDP1 CPT inconclusive, D3 antag inconclusive
COCOCCn1cc(CN2CCS(=O)(=O)N(Cc3ccc(-c4ccc(Cl)cc4)cc3)C(C(C)C)C2=O)nn1 (configuration not stated)	TDP1 cell noCPT 21µM, DT40 TDP1 CPT 18µM
CC1Sc2ccc(S(=O)(=O)CCC(=O)N3CCN(c4cccc(Cl)c4)CC3)cc2NC1=O (configuration not stated)	TDP1 cell noCPT 7.3µM, DT40 TDP1 CPT 13µM
Cc1ccc(CNC(=O)c2ccc(NC(=O)N3CCSc4ncccc43)cc2)cc1	TDP1 cell noCPT inconclusive, DT40 TDP1 CPT inconclusive (no result: IL-1B inflam inh, D3 antag)
COc1cc(C(CC(=O)Nc2ccc(F)cc2F)N2Cc3ccccc3C2=O)cc(OC)c1OC (configuration not stated)	TDP1 cell noCPT inconclusive, DT40 TDP1 CPT inconclusive (no result: IL-1B inflam inh, D3 antag)
CC(=O)c1ccc(N2CCN(C(=O)CCS(=O)(=O)c3ccc(C)cc3)CC2)cc1	TDP1 cell noCPT 15µM, DT40 TDP1 CPT inconclusive
C[C@H](CO)N1C[C@H](C)[C@@H](CN(C)Cc2ccc3c(c2)OCCN3C)OCc2cnnn2CCCC1=O	DT40 TDP1 CPT inconclusive, D3 antag -88
CCc1nc2c(OCc3ccc(OC(F)F)cc3)cccn2c1N(C)C(=O)c1cccs1	TDP1 cell noCPT 16µM, DT40 TDP1 CPT 21µM
Cc1cccc(C)c1NC(=O)CN(C)C(=O)c1cccc(S(=O)(=O)N2CCN(C)CC2)c1	TDP1 cell noCPT inconclusive, DT40 TDP1 CPT inconclusive (no result: ClpP mod)
Cc1ccc(S(=O)(=O)c2nc(S(=O)(=O)c3ccc(C)cc3)c(N3CCN(CCO)CC3)s2)cc1	IL-1B inflam inh -68, TDP1 cell noCPT inconclusive, DT40 TDP1 CPT 23µM, D3 antag -92
COc1ccc(OC)c(C(=O)CSc2nccc(-c3ccc(Br)cc3)n2)c1	ClpP mod inconclusive, TDP1 cell noCPT 29µM, DT40 TDP1 CPT inconclusive
Cn1nccc1C(=O)NC1CCCc2c1cnn2-c1ccc(C(C)(C)C)cc1 (configuration not stated)	TDP1 cell noCPT 2.9µM, DT40 TDP1 CPT 2.9µM
CC(=O)c1ccc(N2CCN(C(=O)c3ccc4[nH]c(C)c(C)c4c3)CC2)cc1	TDP1 cell noCPT 16µM, DT40 TDP1 CPT 21µM
O=C(Nc1ccccc1F)c1oc2ccccc2c1NC(=O)C12CC3CC(CC(C3)C1)C2	none (no result: IL-1B inflam inh, D3 antag)
COc1ccccc1C(=O)Nc1nnc(SCc2cc(=O)c3ccccc3[nH]2)s1	TDP1 cell noCPT 14.6µM, DT40 TDP1 CPT 14.6µM (no result: IL-1B inflam inh, D3 antag)
CCc1cc2c(Nc3ccc(O)cc3)nc(C)nc2s1	none
O=Cc1c(N2CCC3(CC2)OCCO3)nc2ccccn2c1=O	none (no result: ClpP mod)
COc1ccccc1-n1c(-c2ccco2)n[nH]c1=S	none (no result: ClpP mod)
CN(CC(=O)N1CCN(c2cccc(Cl)c2)CC1)S(=O)(=O)c1cccs1	IL-1B inflam inh inconclusive, TDP1 cell noCPT 16µM, DT40 TDP1 CPT inconclusive
CC(=O)c1cccc(CN2CCC(n3nccc3NC(=O)CCCc3ccccc3)CC2)c1	none
CCN(CC)c1ccc(NC(=O)c2cnc3c(-c4ccccc4)c(C)nn3c2C)c(C)c1	TDP1 cell noCPT inconclusive, DT40 TDP1 CPT inconclusive (no result: IL-1B inflam inh, D3 antag)

Screening data: PubChem, National Center for Advancing Translational Sciences (NCATS)
